Experiment [1] in a line: small molecules captured by biotinylated probe aFSTL3 – biochemical, small-molecule microarray, fluorescence 635/667, stem cell growth factor project, primary screen (AID 1064).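 Further: measures binding of the biotinylated anti-FSTL3 antibody to printed compounds.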 Particulars: higher = more signal.
Experiment [2] in a line: binders from COS7 lysate, DM2A8 probe, primary screen, torsin A project, cell lysate, small-molecule microarray, fluorescence 635/667 (AID 1065). Particulars: higher = more signal, COS7 lysate expressing mutant human TOR1A.
A short description of experiment [3]: small molecules captured by biotinylated probe aFGF2 – biochemical, small-molecule microarray, fluorescence 635/667, stem cell growth factor project, primary screen (AID 1067).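 Further: measures binding of biotinylated aFGF2 protein to printed compounds on slides; z-score merges feature fluorescence and signal-to-noise across triplicate slides.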 Particulars: higher = more signal.
The nature of experiment [4]: small molecules captured by biotinylated probe aFGF10 – biochemical, small-molecule microarray, fluorescence 635/667, stem cell growth factor project, primary screen (AID 1071).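 Further: score merges 667 nm spot intensity and signal to noise from triplicate slides.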 Particulars: higher = more signal.
Experiment [5] concerns the target Neurogenic locus notch homolog protein 2 (Homo sapiens) (UniProt Q04721). As to the kind of experiment: small molecules binding Notch2 protein – biochemical, small-molecule microarray, 635 nm fluorescence, stem cell growth factors, primary screen (AID 1073). Particulars: higher = more signal.
Experiment [6] concerns the target Pro-neuregulin-1, membrane-bound isoform (Homo sapiens) (UniProt Q02297). The experiment is described as follows: small molecules binding neuregulin-1 protein – biochemical, small-molecule microarray, fluorescence 635/667, psychiatric disease protein project, primary screen (AID 1075).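 Further: score combines 667 nm spot fluorescence with signal to noise.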 Particulars: NRG1 binding, 635 nm fluorescence, higher = more signal.
Experiment [7] has as its system Neuregulin-1 EGF-like domain. The experiment is described as follows: small molecules binding NRG1 EGF domain – biochemical, small-molecule microarray, 635 nm fluorescence, primary screen (AID 1081).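 Further: binding of the protein to compounds printed on small-molecule microarray slides.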 Particulars: higher = more signal.
A short description of experiment [8]: FRG1 expression reporter modulators in myotubes – cell-based, C2C12 myotubes, firefly/Renilla luciferase, luminescence, FRG1 inhibition for FSHD, primary screen (AID 1084). Particulars: FRG1 promoter luciferase, higher = more signal, called active from +8 up or from −8 down.
Experiment [9] is described as follows: small molecules captured by biotinylated probe aFST – biochemical, small-molecule microarray, fluorescence 635/667, stem cell growth factor project, primary screen (AID 1086).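 Further: score merges 667 nm fluorescence with signal-to-noise of each printed compound spot.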 Particulars: higher = more signal.
Experiment [10] in a line: binders of probe aHhip on microarray, primary screen, stem cell growth factor project, biochemical, small-molecule microarray, fluorescence 635/667 (AID 1087).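 Further: score merges spot fluorescence at 667nm with spot signal to noise ratio.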 Particulars: higher = more signal.
Experiment [11] relates to PRMT1 (protein arginine N-methyltransferase 1). As to the kind of experiment: small molecules binding arginine methyltransferase PRMT1 – biochemical, small-molecule microarray, 635 nm fluorescence, primary screen (AID 1088).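 Further: binding of Prmt1 protein to compounds spotted on small-molecule microarray slides.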 Particulars: higher = more signal.
Experiment [12] can be described thus: growth effects on S. cerevisiae YJM789 – YJM789 clinical isolate, OD600, 24 h, basal, primary screen (AID 1089).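 Further: growth of clinical yeast isolate S. cerevisiae YJM 789 seeded 1000 cells per well; test concentration not given here.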 Particulars: higher = more signal, called active from +8 up or from −8 down.
Experiment [13] can be described thus: S. pombe growth modifiers, basal conditions – strain 972, OD600, 24 h, no modulator, primary screen (AID 1090).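 Further: basal condition with compound alone and no growth modifier present; test concentration not given here.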 Particulars: S. pombe 972 growth, higher = more signal, called active from +8 up or from −8 down.
Experiment [14] is described as follows: budding yeast growth modifiers under rapamycin – strain BY4716, OD600, 96 h, primary screen (AID 1091). Further: test concentration not given here. Particulars: S. cerevisiae BY4716 + rapamycin, higher = more signal, called active from +8 up or from −8 down.
The target in experiment [15] is Torsin-1A-interacting protein 2 (Homo sapiens) (UniProt Q8NFQ8). As to the kind of experiment: small molecules binding lysate-expressed LULL1 – cell lysate, human LULL1 lysate, 635/667 nm fluorescence, primary screen (AID 1092).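 Further: probe is lysate of COS7 cells overexpressing human LULL1; score merges per-feature 667 nm fluorescence with signal-to-noise.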 Particulars: small-molecule microarray, hLULL1 lysate binding, 635 nm fluorescence; higher = more signal.
A short description of experiment [16]: optical density change of DRC41 E. coli – strain DRC41, OD650, 24 h, E. coli filamentation project, primary screen (AID 1093).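 Further: MC1000 strain lacking acrAB efflux and sulA so SOS filamentation is blocked; test concentration not given here.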 Particulars: E. coli DRC41 growth, higher = more signal, called active from +8 up or from −8 down.
A short description of experiment [17]: probe aLefty2 binding to arrayed compounds – biochemical, biotinylated probe, 635/667 nm fluorescence, primary screen (AID 1094).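 Further: score merges spot fluorescence near 667 nm with spot signal-to-noise ratio.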 Particulars: small-molecule microarray, higher = more signal.
For experiment [18], the system named is Noggin (protein binding on small-molecule microarray). The experiment is described as follows: small molecules binding Noggin protein – biochemical, 635/667 nm fluorescence, primary screen (AID 1095).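 Further: score merges 667 nm feature fluorescence with signal to noise over triplicate slides.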 Particulars: 635 nm fluorescence, higher = more signal.
For experiment [19], the target named is Neurogenic locus notch homolog protein 3 (Homo sapiens) (UniProt Q9UM47). As to the kind of experiment: small molecules binding NOTCH3 protein – biochemical, 635/667 nm fluorescence, primary screen (AID 1096). Particulars: small-molecule microarray, 635 nm fluorescence, higher = more signal.
Experiment [20] in a line: probe aEGFR binding to arrayed compounds – biochemical, biotinylated probe, 635/667 nm fluorescence, primary screen (AID 1097).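 Further: probe is a biotinylated anti-EGFR antibody binding compounds printed on slides; score combines fluorescence near 667 nm and signal to noise of each spot.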 Particulars: small-molecule microarray, higher = more signal.

Activity calls are given as the source filed them.

Sequence of Neurogenic locus notch homolog protein 3 (Homo sapiens) (Q9UM47 whole entry, looked up): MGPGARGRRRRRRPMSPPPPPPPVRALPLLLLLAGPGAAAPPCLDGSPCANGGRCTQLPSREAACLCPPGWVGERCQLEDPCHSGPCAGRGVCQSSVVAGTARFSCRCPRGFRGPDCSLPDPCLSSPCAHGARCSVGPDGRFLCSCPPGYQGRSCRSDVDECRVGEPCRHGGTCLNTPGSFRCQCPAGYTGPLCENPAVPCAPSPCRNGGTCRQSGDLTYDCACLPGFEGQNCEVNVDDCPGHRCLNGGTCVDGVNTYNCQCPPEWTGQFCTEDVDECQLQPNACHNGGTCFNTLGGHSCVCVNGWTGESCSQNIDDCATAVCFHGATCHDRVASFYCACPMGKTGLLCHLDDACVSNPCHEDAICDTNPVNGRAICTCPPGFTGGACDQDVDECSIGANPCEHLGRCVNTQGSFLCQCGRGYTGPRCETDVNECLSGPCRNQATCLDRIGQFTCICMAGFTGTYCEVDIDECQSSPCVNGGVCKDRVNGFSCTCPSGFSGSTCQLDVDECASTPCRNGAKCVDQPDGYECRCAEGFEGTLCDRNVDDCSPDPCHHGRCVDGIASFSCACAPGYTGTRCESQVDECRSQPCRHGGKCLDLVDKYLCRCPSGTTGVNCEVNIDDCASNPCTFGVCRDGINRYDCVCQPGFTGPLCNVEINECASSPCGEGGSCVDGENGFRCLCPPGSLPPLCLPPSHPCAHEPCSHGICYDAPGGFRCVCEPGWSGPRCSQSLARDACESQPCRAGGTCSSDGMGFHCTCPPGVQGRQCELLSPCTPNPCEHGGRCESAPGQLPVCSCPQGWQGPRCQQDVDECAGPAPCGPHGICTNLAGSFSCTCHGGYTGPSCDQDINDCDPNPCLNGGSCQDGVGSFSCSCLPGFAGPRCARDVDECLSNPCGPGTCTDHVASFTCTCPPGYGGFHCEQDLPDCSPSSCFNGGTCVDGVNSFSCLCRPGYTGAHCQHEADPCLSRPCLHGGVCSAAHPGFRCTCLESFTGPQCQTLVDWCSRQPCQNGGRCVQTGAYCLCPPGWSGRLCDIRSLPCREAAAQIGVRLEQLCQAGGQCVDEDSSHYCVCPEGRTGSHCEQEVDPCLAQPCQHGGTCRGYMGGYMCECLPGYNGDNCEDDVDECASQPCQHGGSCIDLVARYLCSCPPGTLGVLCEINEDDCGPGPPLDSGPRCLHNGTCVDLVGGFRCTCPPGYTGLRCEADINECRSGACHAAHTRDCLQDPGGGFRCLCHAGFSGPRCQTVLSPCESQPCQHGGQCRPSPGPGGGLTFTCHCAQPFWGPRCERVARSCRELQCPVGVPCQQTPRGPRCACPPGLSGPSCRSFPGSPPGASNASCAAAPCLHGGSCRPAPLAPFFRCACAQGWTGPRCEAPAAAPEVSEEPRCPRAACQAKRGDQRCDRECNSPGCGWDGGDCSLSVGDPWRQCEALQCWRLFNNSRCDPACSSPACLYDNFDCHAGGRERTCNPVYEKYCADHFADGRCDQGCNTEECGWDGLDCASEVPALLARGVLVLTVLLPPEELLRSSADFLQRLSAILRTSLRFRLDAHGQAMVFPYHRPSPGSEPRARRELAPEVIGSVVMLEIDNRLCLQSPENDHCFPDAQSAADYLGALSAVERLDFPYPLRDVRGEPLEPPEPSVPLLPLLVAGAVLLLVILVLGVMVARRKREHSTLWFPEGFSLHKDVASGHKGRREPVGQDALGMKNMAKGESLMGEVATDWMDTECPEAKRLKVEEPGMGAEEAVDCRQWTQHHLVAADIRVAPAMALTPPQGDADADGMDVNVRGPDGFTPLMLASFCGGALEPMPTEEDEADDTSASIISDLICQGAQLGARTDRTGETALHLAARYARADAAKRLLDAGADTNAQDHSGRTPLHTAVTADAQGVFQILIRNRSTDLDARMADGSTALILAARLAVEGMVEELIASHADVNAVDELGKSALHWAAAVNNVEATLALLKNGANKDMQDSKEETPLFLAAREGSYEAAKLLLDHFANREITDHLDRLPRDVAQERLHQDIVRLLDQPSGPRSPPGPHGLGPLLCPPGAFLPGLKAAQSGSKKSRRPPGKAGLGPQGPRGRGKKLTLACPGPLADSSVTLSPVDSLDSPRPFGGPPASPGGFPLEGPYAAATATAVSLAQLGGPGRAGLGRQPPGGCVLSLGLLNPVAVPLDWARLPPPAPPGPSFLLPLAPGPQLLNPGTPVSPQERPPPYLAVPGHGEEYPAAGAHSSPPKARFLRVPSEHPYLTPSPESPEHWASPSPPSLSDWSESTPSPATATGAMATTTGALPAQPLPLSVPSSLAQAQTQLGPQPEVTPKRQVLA
Sequence of Neurogenic locus notch homolog protein 2 (Homo sapiens) (Q04721 whole entry, looked up, canonical isoform): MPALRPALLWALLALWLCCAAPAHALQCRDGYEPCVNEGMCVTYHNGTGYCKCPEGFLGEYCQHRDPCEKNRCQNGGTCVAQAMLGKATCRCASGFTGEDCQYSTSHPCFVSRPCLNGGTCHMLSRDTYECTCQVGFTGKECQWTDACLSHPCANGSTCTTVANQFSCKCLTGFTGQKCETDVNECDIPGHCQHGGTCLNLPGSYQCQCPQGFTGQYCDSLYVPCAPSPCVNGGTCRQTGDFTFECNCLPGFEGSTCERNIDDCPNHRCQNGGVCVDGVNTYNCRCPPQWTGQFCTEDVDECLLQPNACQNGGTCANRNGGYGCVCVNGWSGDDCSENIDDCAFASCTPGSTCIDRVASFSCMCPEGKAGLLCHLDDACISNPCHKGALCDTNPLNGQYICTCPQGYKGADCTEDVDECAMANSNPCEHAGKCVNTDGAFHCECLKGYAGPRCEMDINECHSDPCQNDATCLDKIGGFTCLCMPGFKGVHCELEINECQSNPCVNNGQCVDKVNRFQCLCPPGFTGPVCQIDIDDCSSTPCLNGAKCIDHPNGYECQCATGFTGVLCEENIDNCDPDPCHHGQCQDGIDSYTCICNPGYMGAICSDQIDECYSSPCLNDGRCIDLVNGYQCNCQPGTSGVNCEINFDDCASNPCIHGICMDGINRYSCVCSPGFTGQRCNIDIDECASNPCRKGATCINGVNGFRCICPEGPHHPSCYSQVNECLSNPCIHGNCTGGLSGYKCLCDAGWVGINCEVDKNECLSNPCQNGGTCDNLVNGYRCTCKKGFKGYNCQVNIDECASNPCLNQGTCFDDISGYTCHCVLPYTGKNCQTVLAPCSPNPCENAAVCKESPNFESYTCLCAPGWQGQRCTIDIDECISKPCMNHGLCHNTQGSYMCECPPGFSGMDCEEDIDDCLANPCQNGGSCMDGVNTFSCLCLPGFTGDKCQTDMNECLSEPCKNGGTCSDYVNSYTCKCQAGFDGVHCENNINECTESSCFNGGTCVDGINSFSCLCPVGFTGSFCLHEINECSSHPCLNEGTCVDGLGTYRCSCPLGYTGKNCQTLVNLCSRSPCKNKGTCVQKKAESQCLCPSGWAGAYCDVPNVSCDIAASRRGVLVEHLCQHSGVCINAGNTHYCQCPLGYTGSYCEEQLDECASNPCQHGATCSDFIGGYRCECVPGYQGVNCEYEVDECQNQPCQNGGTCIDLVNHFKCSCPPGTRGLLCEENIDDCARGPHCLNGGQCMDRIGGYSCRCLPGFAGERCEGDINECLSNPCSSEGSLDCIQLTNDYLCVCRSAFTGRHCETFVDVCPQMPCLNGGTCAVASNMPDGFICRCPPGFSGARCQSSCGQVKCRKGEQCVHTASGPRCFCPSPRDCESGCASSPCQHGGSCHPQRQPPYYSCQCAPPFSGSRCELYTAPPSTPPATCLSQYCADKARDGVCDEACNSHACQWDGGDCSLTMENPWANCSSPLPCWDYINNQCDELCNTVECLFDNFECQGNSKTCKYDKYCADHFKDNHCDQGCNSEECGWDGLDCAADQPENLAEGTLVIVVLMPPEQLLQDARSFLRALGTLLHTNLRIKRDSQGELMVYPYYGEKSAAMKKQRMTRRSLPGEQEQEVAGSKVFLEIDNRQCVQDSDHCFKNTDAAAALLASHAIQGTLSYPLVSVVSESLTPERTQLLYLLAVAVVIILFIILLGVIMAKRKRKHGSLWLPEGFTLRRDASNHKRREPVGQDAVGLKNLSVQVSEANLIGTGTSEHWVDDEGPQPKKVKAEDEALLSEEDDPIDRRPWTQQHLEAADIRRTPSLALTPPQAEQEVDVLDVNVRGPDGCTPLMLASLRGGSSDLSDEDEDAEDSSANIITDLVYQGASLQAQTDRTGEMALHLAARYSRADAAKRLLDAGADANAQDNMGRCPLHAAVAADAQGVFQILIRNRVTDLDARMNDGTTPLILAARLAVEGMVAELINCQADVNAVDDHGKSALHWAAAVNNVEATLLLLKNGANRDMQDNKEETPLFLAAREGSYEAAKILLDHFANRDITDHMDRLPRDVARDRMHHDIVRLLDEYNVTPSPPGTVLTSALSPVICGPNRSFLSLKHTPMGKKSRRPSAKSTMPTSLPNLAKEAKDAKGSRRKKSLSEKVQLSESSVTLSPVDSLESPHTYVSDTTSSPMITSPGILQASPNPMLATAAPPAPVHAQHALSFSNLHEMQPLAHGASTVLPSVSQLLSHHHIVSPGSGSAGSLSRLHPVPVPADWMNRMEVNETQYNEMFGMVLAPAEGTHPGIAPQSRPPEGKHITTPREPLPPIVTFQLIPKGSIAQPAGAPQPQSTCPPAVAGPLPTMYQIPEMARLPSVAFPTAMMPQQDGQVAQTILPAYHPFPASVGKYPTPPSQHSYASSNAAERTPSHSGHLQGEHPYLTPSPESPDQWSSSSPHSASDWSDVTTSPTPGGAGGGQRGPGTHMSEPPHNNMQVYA

On to `CN1C(=O)C2C=CC(C(O)Cc3ccccc3)N(Nc3ccccc3)C2C1=O` (stereo not given), for which the composite z-score in experiment [1] is 0.0217; in experiment [2], -0.576; in experiment [3], -0.116; in experiment [4], 0.294; in experiment [5], 1.21; in experiment [6], 1.38. In addition, the composite z-score in experiment [7] was 1.13; in experiment [9] it was 0.0791; in [10], -0.236; in experiment [11], 0.0459; in experiment [15], 3.43; in experiment [17], 0.126. In addition, the values for the composite z-score in experiment [18], in [19] and in experiment [20] were 0.129, 0.297 and -0.071, respectively. The z-score is 0.84 (inactive) in experiment [8]; 0.398 (inactive) in [12]; 0.0113 (inactive) in [13]; -0.0322 (inactive) in experiment [14]; -1.05 (inactive) in experiment [16].
With `COC(=O)[C@@]1(Cc2ccc(OC)cc2)[C@H]2c3cc(C(=O)N4CCCC4)n(Cc4ccccc4)c3C[C@H]2CN1C(=O)c1ccccc1`, the composite z-score came out at 2.67 in experiment [1]; 0.0681 in experiment [2]; 0.788 in experiment [3]; 0.784 in [4]; 1.61 in [5]; 1.98 in [6]. Besides, the composite z-score in experiment [7] is 1.36; in experiment [9], 2.34; in [10], 0.671; in [11] it was 0.678; in [15] it was 3.37; in experiment [17], 1.62. Further, the composite z-score in [18] is -0.242; in experiment [19] it was 1.05; in experiment [20] it was 1.25. Also, the z-score in [8] was 0.42 (inactive); in experiment [12] it was -0.183 (inactive); in experiment [13] it was 0.657 (inactive); in experiment [14], 1.12 (inactive); in [16], -0.801 (inactive).
Consider `COc1cc(OC)c(C(O)C2C=CC3C(=O)NC(=O)C3N2Nc2ccc(Cl)cc2Cl)cc1Br` (stereo not given), for which the composite z-score in [1] is 0.379; in experiment [2] it was -0.0156; in experiment [3] it was 0.19; in [4], 0.141; in [5], 1.61; in [6] it was 1.9. The composite z-score in [7] is 1.11; in [9], 1.58; in experiment [10], -0.199; in [11], 0.743; in experiment [15] it was 3.34; in experiment [17], 0.277. Besides, the composite z-score in experiment [18] is -0.48; in experiment [19] it was 0.541; in experiment [20], 0.0009. In addition, the z-score in experiment [8] was 0.809 (inactive); in experiment [12], -18.8 (active); in [13], 0.109 (inactive); in [14] it was -0.55 (inactive); in experiment [16] it was -1.99 (inactive).
In the case of `CCCCCC1=C2CNC(CCC)(C(=O)OC)C=C2C(C)C1=O` (stereo not given), the composite z-score in experiment [1] is 0.327; in [2], 0.0422; in [3], -0.0074; in experiment [4] it was 0.159; in [5], 1.14; in experiment [6], 0.92. In addition, the composite z-score in experiment [7] is 0.993; in experiment [9], 0.21; in [10], 1.96; in [11] it was -0.523; in experiment [15], 2.13; in experiment [17], 0.0943. Further, the composite z-score in experiment [18] is -0.236; in experiment [19] it was 0.358; in experiment [20], 0.189. The z-score in experiment [8] is 0.488 (inactive); in [12], 0.0131 (inactive); in experiment [13], 0.277 (inactive); in [14], 0.573 (inactive); in experiment [16], -0.48 (inactive).
As for `CCOC(=O)C1=CCC(c2ccccc2)N(S(=O)(=O)CC[Si](C)(C)C)C1` (stereo not given), the composite z-score in experiment [1] is -0.264; in [2], 0.701; in experiment [3], -0.137; in [4], -0.765; in experiment [5] it was -0.606; in [6], 0.0168. The composite z-score was -0.518 in experiment [7]; -0.407 in experiment [9]; -0.0994 in experiment [10]; -0.0595 in [11]; 0.0058 in experiment [15]; -0.235 in experiment [17]. In addition, the figures for the composite z-score in experiment [18], in [19] and in experiment [20] were -0.288, -0.822 and -0.334, respectively. Moreover, the z-score in experiment [8] was -3.74 (inactive); in [12], -0.465 (inactive); in experiment [13], 0.178 (inactive); in [14], 2.78 (inactive); in experiment [16] it was 0.185 (inactive).
